Results taken from PubChem BioAssay (Tox21).
Results filed as inconclusive are left out. The source made the active and inactive calls. Unless noted, calls come from the whole dose curve; as a rule, active = well fitted curve in the direction sought with a large enough effect in the repeat runs; inconclusive = weak or mixed curves; inactive = no such curve, though single readings can be large; an effect the other way counts as inactive or inconclusive.

Assays:
[1] = qHTS assay for small molecules that induce genotoxicity in human embryonic kidney cells expressing luciferase-tagged ATAD5 (AID 651632); note: nearly all actives have a fitted effect of over 15% in size
How it was run: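 Concentration-response screen for ATAD5 upregulation in HEK293T luciferase reporter cells; 16 hr treatment at 37C, then luminescence after 30 min with Amplite at room temperature.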

[2] = qHTS assay for small molecule agonists of the p53 signaling pathway - cell viability (AID 651633; calls by dose curve;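 note: p53RE-bla HCT reporter cells with a stable beta-lactamase p53 reporter; nearly all actives have a fitted effect of over 30% in size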)
How it was run: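 Viability counter-read: CellTiter-Glo luminescence (30 min, room temperature) in the same p53RE-bla plates. These plates had been exposed to compounds for 16 h at 37 C.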

[3] = qHTS assay for small molecules that induce genotoxicity in human embryonic kidney cells expressing luciferase-tagged ATAD5 - cell viability (AID 651634; calls by dose curve; note: nearly all actives have a fitted effect of over 25% in size; note: potency is the fitted concentration of half-maximal effect)
How it was run: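 15.5 hr compound or vehicle exposure of HEK293T cells expressing luciferase-tagged ATAD5 at 37C; live-cell protease activity is read by fluorescence after 30 min of CellTiter-Fluor.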

[4] = qHTS assay for small molecule disruptors of the mitochondrial membrane potential - cell viability (AID 720634; calls by dose curve;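 note: human HepG2 liver cancer cells; nearly all actives have a fitted effect of over 20% in size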)
How it was run: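 In this qHTS format, HepG2 cells plated overnight were pinned with compound, incubated 1 hr, and assayed for ATP luminescence with CellTiter-Glo after m-MPI dye addition.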

[5] = qHTS assay for small molecule disruptors of the mitochondrial membrane potential (AID 720635); note: potency is the fitted concentration of half-maximal effect
How it was run: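 Mitochondrial membrane potential tracked with Mito-MPS dye, red aggregates (ex 540/em 590 nm) against green monomers (ex 490/em 535 nm). Compound treatment 1 hr at 37C, dye 30 min in HepG2.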

[6] = qHTS assay to test for compound auto fluorescence at 590 nm (red) in HepG2 cells (AID 720674)
How it was run: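 We screened compounds on adherent HepG2 cells, incubating them for an hour at 37 C in 5% CO2 before reading emission at 590 nm under 540 nm excitation; values reflect equivalence to Rose Bengal sodium fluorescence.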

[7] = qHTS assay to test for compound auto fluorescence at 535 nm (green) in HepG2 cells (AID 720675)
[8] = qHTS assay to test for compound auto fluorescence at 460 nm (blue) in HEK293 cells (AID 720678)
How it was run: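 Cells were seeded and left to adhere for 4-5 hr at 37C. Compounds were then pin-transferred. After an overnight incubation at 37C under 5% CO2, intrinsic fluorescence at 405/460 nm was measured and referenced to triamterene.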

[9] = qHTS assay to test for compound auto fluorescence at 590 nm (red) in HEK293 cells (AID 720679)
How it was run: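 Each well held 2,000 HEK293 cells in medium containing 10% dialyzed FBS. Following 4-5 hr attachment at 37C, 23 nL test compound or DMSO was added; plates sat overnight, and red fluorescence (540/590nm) was recorded.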

[10] = qHTS assay to test for compound auto fluorescence at 535 nm (green) in HEK293 cells (AID 720680)
[11] = qHTS assay to test for compound auto fluorescence at 460 nm (blue) in HEK293 cell free culture (AID 720681)
How it was run: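 Blue fluorescence (Ex 405/Em 460 nm, triamterene-equivalent) was read immediately after pin transfer of compound or DMSO into medium (DMEM, 10% FBS) without cells.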

[12] = qHTS assay to test for compound auto fluorescence at 535 nm (green) in HEK293 cell free culture (AID 720682)
How it was run: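 Measurement is a direct plate read of green fluorescence (485 nm in, 535 nm out) after compound addition to serum-supplemented DMEM lacking cells, with fluorescein used to express intensities.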

[13] = qHTS assay to test for compound auto fluorescence at 590 nm (red) in HEK293 cell free culture (AID 720683)
How it was run: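 Red-channel autofluorescence of compounds in culture medium (DMEM, 10% FBS), no cells, measured at 540/590 nm. Rose Bengal sodium is the reference fluorophore for equivalence.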

[14] = qHTS assay to test for compound auto fluorescence at 590 nm (red) in HepG2 cell free culture (AID 720684)
How it was run: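 No cells present: MEM + 10% FBS only. Compound pinned in, red label read (540/590 nm). Activity = fluorescence equivalent to Rose Bengal sodium.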

[15] = qHTS assay to test for compound auto fluorescence at 460 nm (blue) in HepG2 cell free culture (AID 720685)
How it was run: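 Cell-free plates of MEM plus 10% FBS received 23 nL compound or DMSO vehicle; blue-channel (405/460 nm) intensity scored against triamterene as reference fluorophore.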

[16] = qHTS assay to test for compound auto fluorescence at 535 nm (green) in HepG2 cell free culture (AID 720686)
[17] = qHTS assay to test for compound auto fluorescence at 460 nm (blue) in HepG2 cells (AID 720687)
How it was run: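 Blue-channel autofluorescence (Ex/Em 405/460 nm, triamterene-equivalent) was measured after 1 hr compound exposure at 37 C, 5% CO2. Cells were HepG2, plated overnight at 37 C in MEM plus 10% FBS.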

[18] = biological target: Glucocorticoid receptor (Homo sapiens) (UniProt P04150); test: qHTS assay to identify small molecule agonists of the glucocorticoid receptor (GR) signaling pathway (AID 720691; active = well fitted activation curve with a large enough effect in the signal ratio in the repeat runs, not every such curve was filed as active; the % refers to the signal ratio); conditions: GR-bla HeLa, beta-lactamase reporter ratio, 18 h; activation: at 62.4 µM (top of the series)
How it was run: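 Measures GR pathway activation through a GRE-beta-lactamase reporter stably integrated in HeLa cells, with 18 h compound treatment at 37 C and fluorescence detection using a FRET substrate.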

[19] = biological target: Glucocorticoid receptor (Homo sapiens) (UniProt P04150); test: qHTS assay to identify small molecule antagonists of the glucocorticoid receptor (GR) signaling pathway (AID 720692; active = well fitted inhibition curve with a large enough effect in the signal ratio in the repeat runs, not every such curve was filed as active; the % refers to the signal ratio)
How it was run: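 Tox21 10K library screened in concentration-response for blockade of dexamethasone (5 nM final)-induced GRE-bla reporter activity in HeLa cells; 18 h treatment, fluorescence read.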

Measured: Potency

Chain of Glucocorticoid receptor (Homo sapiens) (P04150 whole entry, looked up): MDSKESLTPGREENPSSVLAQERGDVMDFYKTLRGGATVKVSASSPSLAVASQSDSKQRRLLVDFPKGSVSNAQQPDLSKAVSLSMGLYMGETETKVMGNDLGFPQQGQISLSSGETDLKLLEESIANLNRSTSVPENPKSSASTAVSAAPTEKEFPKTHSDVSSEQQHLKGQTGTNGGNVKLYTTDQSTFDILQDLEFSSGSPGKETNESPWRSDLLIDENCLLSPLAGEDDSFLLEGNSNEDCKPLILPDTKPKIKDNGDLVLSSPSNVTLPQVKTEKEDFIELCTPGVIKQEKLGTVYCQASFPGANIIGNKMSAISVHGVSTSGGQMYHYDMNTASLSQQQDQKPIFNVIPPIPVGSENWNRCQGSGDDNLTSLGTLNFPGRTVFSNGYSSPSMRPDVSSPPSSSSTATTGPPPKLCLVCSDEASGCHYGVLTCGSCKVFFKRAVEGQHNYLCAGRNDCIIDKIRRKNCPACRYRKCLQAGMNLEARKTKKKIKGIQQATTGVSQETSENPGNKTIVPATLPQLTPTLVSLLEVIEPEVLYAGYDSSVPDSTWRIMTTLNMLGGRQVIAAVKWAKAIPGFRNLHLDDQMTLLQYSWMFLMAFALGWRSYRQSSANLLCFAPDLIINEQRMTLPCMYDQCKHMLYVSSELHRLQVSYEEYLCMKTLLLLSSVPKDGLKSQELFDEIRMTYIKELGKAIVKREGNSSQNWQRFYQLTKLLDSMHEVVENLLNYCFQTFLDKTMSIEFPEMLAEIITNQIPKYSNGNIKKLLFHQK

C[C@@H]1C/C=C/C=C/C=C/C=C/[C@H](O[C@@H]2O[C@H](C)[C@@H](O)[C@H](N)[C@@H]2O)C[C@@H]2O[C@](O)(C[C@@H](O)C[C@H]3O[C@@H]3/C=C/C(=O)O1)C[C@H](O)[C@H]2C(=O)O
inactive: all assays above

O=C(O)C1=C(CSc2nnnn2CS(=O)(=O)O)CS[C@@H]2[C@H](NC(=O)[C@H](O)c3ccccc3)C(=O)N12
inactive: all assays above

O=C(OC[C@H]1O[C@](O)(COC(=O)c2cccnc2)[C@@H](OC(=O)c2cccnc2)[C@@H]1OC(=O)c1cccnc1)c1cccnc1
inactive: all assays above

CCCCCCCCCCCCCCCCCC(=O)OC[C@@H](O)[C@H]1OC[C@H](O)[C@H]1O
not listed: [15]
inactive: all other assays above

CC(C)C(=O)OCC(=O)[C@@]12O[C@H](C3CCCCC3)O[C@@H]1C[C@H]1[C@@H]3CCC4=CC(=O)C=C[C@]4(C)[C@H]3[C@@H](O)C[C@@]12C
active: [5] 7.84 µM
not listed: [15] | [18] | [19]
inactive: all other assays above

CCN(CC)c1ccc(N=Nc2ccc(S(=O)(=O)N(C)C)cc2)c(S(=O)(=O)NCC[n+]2ccccc2)c1
inactive: all assays above

CCCCCC(O)/C=C/C=O (stereo not given)
not listed: [18]
inactive: all other assays above

O=[n+]1ccn([O-])c2ccccc21
not listed: [14]
inactive: all other assays above

CO[C@@H]1[C@@H](O[C@@H]2O[C@H](C)[C@@H](O[C@H]3C[C@@](C)(O)[C@@H](OC(=O)CC(C)C)[C@H](C)O3)[C@H](N(C)C)[C@H]2O)[C@@H](CC=O)C[C@@H](C)[C@@H](O)/C=C/C=C/C[C@@H](C)OC(=O)C[C@H]1O
not listed: [18]
inactive: all other assays above

COc1ccc(C(=O)CCC(=O)O)c2ccccc12
not listed: [15] | [19]
inactive: all other assays above

CC[C@@H](C(=O)[C@@H](C)[C@@H](O)[C@H](C)[C@@H]1O[C@@H]([C@@H](CC)C(=O)O)CC[C@@H]1C)[C@H]1O[C@]2(C=C[C@@H](O)[C@]3(CC[C@@](C)([C@H]4CC[C@](O)(CC)[C@H](C)O4)O3)O2)[C@H](C)C[C@@H]1C
active: [3] 8.41 µM
not listed: [5] | [18] | [19]
inactive: all other assays above

C/C(=C(\CCOC(=O)c1ccccc1)SS/C(CCOC(=O)c1ccccc1)=C(/C)N(C=O)Cc1cnc(C)nc1N)N(C=O)Cc1cnc(C)nc1N
not listed: [7]
inactive: all other assays above
